# Data published in PubChem BioAssay AID540276 (National Center for Advancing Translational Sciences (NCATS), 2011).
# Values joined by “and” are separate entries in the source; they are usually repeats but may differ in a detail not shown here. Equal values may be shown once. The campaign covered roughly 300,000 compounds. About 5,400 (1.8%) were called active. Not shown: some 28% with an inconclusive outcome. Calls follow the shape of the full dose curve; tested in HEK293 cells. What follows is part of a selection rich in actives, with near analogues and random picks from the rest. Some compounds were tested as several samples or in several runs, with calls that do not always agree.
# Assay: qHTS for inhibitors of binding or entry into cells for Marburg Virus
# Settings: Marburg virus pseudotyped entry inhibition, cell reporter; series mostly up to 37.8 µM; activity change, negative = inhibition: at the top concentration
# % is scaled to controls: 0 for no effect and ±100 for the full control effect; potency is read from the fitted curve at half-maximal effect.
SMILES,"activity change, negative = inhibition",Potency
Cc1ccc(Nc2c3c(nc4ccccc24)CCC3)cc1,–,11.2 µM (active)
CC(=O)Nc1ccc(C(=O)/C=C/c2ccc[nH]2)cc1,18% [at 46.1 µM] (inactive),–
COc1ccc(/C=C/C(=O)OCC(=O)NC2CCCCCC2)cc1OC,9.04% (inactive),–
CC1CCCCC1NC(=O)Cn1c(=O)cnc2ccccc21 (configuration not stated),14.6% [at 46.1 µM] (inactive),–
N#C/C(=C1\CCCN1)c1nc(-c2ccccc2)cs1,0.0724% (inactive),–
O=C(O)c1cc2c(cc1NC(=O)c1c(F)cccc1Cl)OCCCO2,2.18% [at 46.1 µM] (inactive),–
COc1ccc(CCNC(=S)N2CCN(S(=O)(=O)c3ccc(Cl)cc3)CC2)cc1,-1.3% (inactive),–
NC(=O)c1cc2ccccc2o/c1=N/NC(=O)c1cccc(F)c1,-5.08% [at 46.1 µM] (inactive),–
CCN(CC(=O)Nc1cc(Cl)ccc1C)C(=O)CSCc1ccccc1,-23.3% (inactive),–
O=C(CN1CCN(c2ccccn2)CC1)Nc1ccc(Br)cc1,-17.9% [at 46.1 µM] (inactive),–
NS(=O)(=O)c1cccc(NC(=O)COC(=O)c2cc([N+](=O)[O-])ccc2N2CCCC2)c1,-19.3% (inactive),–
CCCN(C(=O)CSc1nnc(N)s1)c1c(N)n(Cc2ccccc2)c(=O)[nH]c1=O,-6.1% (inactive),–
COc1ccc(CNC(=O)C(C)NCc2ccccc2Cl)cc1 (configuration not stated),-8.02% (inactive),–
CN1CCN(CCNC(=O)Nc2ccccc2[N+](=O)[O-])CC1,26.4% [at 46.1 µM] (inactive),–
O=C(Nc1cc(C(F)(F)F)ccc1Cl)C(=O)N1CCCCC1,10.1% (inactive),–
Cc1c(Cl)c([N+](=O)[O-])nn1CC(=O)NCCCN1CCOCC1,-0.45% [at 46.1 µM] (inactive),–
CC1CCN(C(=O)c2ccc3c(=O)n4c(nc3c2)CCCCC4)CC1,3.95% [at 46.1 µM] (inactive),–
COc1ccc(NS(=O)(=O)c2ccc(Oc3c(C#N)cccc3C#N)cc2)cc1,–,2.82 µM (active)
CCC(C)C(=O)Nc1ccccc1N1CCN(c2ccc(F)cc2)CC1 (configuration not stated),–,12.6 µM (active)
COc1ccc(S(=O)(=O)NCCc2c[nH]c3ccccc23)cc1OC,-2.61% [at 46.1 µM] (inactive),–
Cc1cccnc1CCNC(=O)C1CCC(=O)N(Cc2cccc(F)c2)C1 (configuration not stated),5.71% (inactive),–
O=C(Cn1c(-c2ccccn2)nc2ccccc21)NCCN1CCOCC1,-0.271% (inactive),–
COc1ccc(CNC(=O)c2cc3c(=O)[nH]c4ccc(C)cc4c3s2)c(OC)c1,-18.7% [at 46.1 µM] (inactive),–
Cc1cc(-c2n[nH]c(=S)n2/N=C/C(Br)=C/c2ccccc2)n[nH]1,–,10 µM (active)
Cc1cc(C(=O)Nc2ccccc2N2CCOCC2)c2ccccc2n1,-16.1% (inactive),–
Cn1c(N)c(C(=O)COC(=O)/C=C/c2cccc(C(F)(F)F)c2)c(=O)n(C)c1=O,17.7% (inactive),–

SMILES,"activity change, negative = inhibition",Potency
Cn1c(COc2ccccc2C(C)(C)C)nc2ccccc21,9.63% [at 46.1 µM] (inactive),–
c1cnc(NC2C3CC4CC(C3)CC2C4)nc1 (configuration not stated),-0.235% (inactive),–
CC12CCCCC1=CC(=O)CC2 (configuration not stated),8.83% (inactive),–
COc1ccc(N2CCN(CCNC(=O)Nc3cc(Cl)ccc3Cl)CC2)cc1,11.4% [at 46.1 µM] (inactive),–
COc1cc(C=NNC(=O)c2cccnc2)ccc1OC(=O)c1ccccc1F,0.992% (inactive),–
COc1cc(/C=N/NC(=O)c2ccc(N3CCCC3=O)cc2)ccc1O,-7.56% (inactive),–
COc1cc(-c2noc(C3CCCN(S(=O)(=O)c4cccc(Cl)c4)C3)n2)cc(OC)c1OC (configuration not stated),–,inactive and 9.2 µM (active)
Cc1cc(NC(=O)CSc2ncc(C(F)(F)F)cc2Cl)no1,8.87% [at 46.1 µM] (inactive),–
COc1ccccc1N(CC(=O)Nc1ccccc1C(=O)N1CCCC1)S(C)(=O)=O,-13.4% [at 46.1 µM] (inactive),–
NC(N)=N/N=C/c1ccc(OCc2ccc(Cl)cc2Cl)cc1,–,10.3 µM (active)
Cc1nn2c3cc(N4CCOCC4)ccc3nc2c2ccccc12,-9.17% (inactive),–
CC[C@]12c3[nH]c4ccc(Cl)cc4c3CCN1C(=O)[C@@H](CC(=O)NCCCOC)C[C@@H]2C(=O)N1CCN(C(=O)c2ccco2)CC1,–,inactive
Oc1cccc(CCc2ccccn2)c1,5.63% (inactive),–
O=C(c1ccccc1)c1ccc(OCC(O)CN2CCCC2)cc1 (configuration not stated),-24% [at 46.1 µM] (inactive),–
CCCC(=O)Nc1ccccc1N1CCN(C(=O)c2ccccc2)CC1,-15.4% (inactive),–
CCCn1nc(NS(=O)(=O)c2ccc(F)cc2)c2cc3ccccc3nc21,-1.54% [at 46.1 µM] (inactive),–
O=c1oc2ccccc2c(=O)c2ccccc12,-5% [at 46.1 µM] (inactive),–
CC(=O)c1c(C)[nH]c(C(=O)OCC(=O)Nc2cc(S(=O)(=O)N3CCCCC3)ccc2C)c1C,–,9.2 µM (active)
O=C(CCNS(=O)(=O)c1ccccc1)Nc1ccc(Cl)cc1C(=O)c1ccccc1,–,8.91 µM (active)
Cc1c(CCO)c(=O)n(-c2ccccc2)n1S(=O)(=O)c1ccc(F)cc1,4.52% (inactive),–
COc1ccc(N2CCN(S(=O)(=O)c3cc(Br)cnc3N)CC2)cc1,14.7% [at 46.1 µM] (inactive),–
COc1ccc(-n2nc(C(=O)NCC(=O)N3CCN(c4ccccc4OC)CC3)c3ccccc3c2=O)c(OC)c1,-3.25% [at 46.1 µM] (inactive),–
CSc1nc2ccc(C)cc2c(=O)n1-c1cccnc1,0.18% [at 46.1 µM] (inactive),–
COc1ccc(C(=O)Nc2ccccc2C(=O)N/N=C/c2ccccc2OC)cc1,2.26% (inactive),–
CN1CCN(C(=O)c2cnn(-c3ccccc3)c2NC(=O)c2ccc([N+](=O)[O-])cc2)CC1,12.4% [at 46.1 µM] (inactive),–
Cc1ccccc1N1CC(C(=O)Nc2nnc(SCCC3OCCO3)s2)CC1=O (configuration not stated),-24.4% (inactive),–

SMILES,"activity change, negative = inhibition",Potency
c1ccc2c(c1)[I+]c1ccccc1-2,–,0.282 µM (active)
Cn1c(=O)[nH]c2c(c(C(=O)O)nn2C)c1=O,-0.0312% [at 46.1 µM] (inactive),–
Cc1nnc(SCC(=O)N2CCc3ccccc3C2)s1,18.1% (inactive),–
O=C(CSC(=S)N1CCOCC1)c1ccccc1,–,7.31 µM (active)
CN(CC(O)COc1ccc(S(=O)(=O)N2CCOCC2)cc1Cl)C1CCCCC1 (configuration not stated),–,10 µM (active)
COc1ccc(CCNC(=O)C(=O)NCC2OCCN2S(=O)(=O)c2cccs2)cc1OC (configuration not stated),21.7% (inactive),–
CSc1ncc(C(=O)Nc2ccc(C)cc2C)c(C)n1,-15.4% [at 46.1 µM] (inactive),–
CCOc1ccc(NC(=O)C(C)N2C(=O)c3ccccc3C2=O)cc1 (configuration not stated),3.67% (inactive),–
Cc1ccc(CCC(=O)Nc2ncc(Cc3cc(Cl)ccc3Cl)s2)o1,–,0.651 µM (active)
CC(C)CCNc1nc(N2CCCC2)c2c(c1C#N)CCN(C)C2,–,7.3 µM (active)
CCOC(=O)c1ccc(NC(=O)CSc2ncccn2)cc1,5.39% (inactive),–
NC(=O)Cn1cc(/C=N\NS(=O)(=O)c2ccccc2)c2ccccc21,-7.13% [at 46.1 µM] (inactive),–
CCCCCCCCn1c2c(c(=N)c3c1CCC3)CCCC2,–,5.01 µM (active)
COc1ccc(C(=O)OCC(=O)N2CC(=O)Nc3ccccc32)cc1Br,1.2% (inactive),–
COc1ccc(Cl)cc1NC(=O)CN1CCN(C(=O)N2CCOCC2)CC1,–,inactive
CN1CCOC1c1ccc(C2OCCN2C)cc1 (configuration not stated),1.02% (inactive),–
COc1cccc2sc(N(CCCN(C)C)C(=O)C(c3ccccc3)c3ccccc3)nc12,–,10 µM (active)
Cc1ccc(C)c(C(C)NC(=O)C2CCCO2)c1 (configuration not stated),-16.9% [at 46.1 µM] (inactive),–
CC1(c2ccccc2)NC(=O)N(CC(=O)Nc2cc(Cl)ccc2N2CCOCC2)C1=O (configuration not stated),2.18% (inactive),–
CCCCC(=O)Nc1ccccc1N1CCN(c2ccc(F)cc2)CC1,–,11.2 µM (active)
Cc1ccc(-c2csc(NC(=O)C3=COCCO3)n2)cc1C,-17.8% [at 46.1 µM] (inactive),–
CCOc1ccc(S(=O)(=O)N2CCN(C(=S)NCC3CCCO3)CC2)cc1 (configuration not stated),22.4% [at 46.1 µM] (inactive),–
N#Cc1cccc(NC(=O)COC(=O)c2ccccc2C(=O)c2ccc(Cl)c([N+](=O)[O-])c2)c1,–,23.1 µM (active)
Cc1ccc2[nH]cc(CCCN3C(=O)c4ccccc4C3=O)c2c1,–,16.4 µM (active)
O=C(c1ccccc1Oc1ccccc1)N1CCN(c2ccc(F)cc2)CC1,-15.5% (inactive),–
Cn1c(Cl)cnc1[C@H]1CC(=O)c2cc(Cl)ccc2O1,–,10 µM (active)

SMILES,"activity change, negative = inhibition",Potency
O=C1C=C(NS(=O)(=O)c2ccccc2)C(=O)c2ccccc21,-2.09% [at 46.1 µM] (inactive),–
Cc1cccc(-n2c(SCC(N)=O)nc3c(oc4ccccc43)c2=O)c1,-0.67% [at 46.1 µM] (inactive),–
CCc1ccc(CNC(=O)c2cc3c(=O)n(CC)c4ccccc4c3s2)cc1,-0.8% [at 46.1 µM] (inactive),–
CCOc1ccc(C(O)Cc2nc3ccccc3n2C)cc1 (configuration not stated),14.5% (inactive),–
Cc1ccc(N2CC(C(=O)Nc3ccc(N(C)C)cc3)CC2=O)cc1Cl (configuration not stated),1.2% [at 46.1 µM] (inactive),–
CCOC(=O)C1=C(C)NC(=O)NC1c1ccccc1 (configuration not stated),-12.9% (inactive),–
C=CCOc1ccc(C(=O)Nc2ccccc2C(=O)N2CCCC2)cc1,-3.14% (inactive),–
O=C(Nc1ccccc1)c1ccc(NC(=O)c2cccs2)cc1,-16.6% [at 46.1 µM] (inactive),–
NC(=O)Nc1cccc(C(F)(F)F)c1,-9.89% (inactive),–
O=C(COC(=O)c1c2c(nc3ccccc13)/C(=C\c1cccs1)CCC2)Nc1ccccc1Cl,-41.2% (inactive),–
COc1cc(/C=C2/C(=O)NN(c3ccc(F)cc3)C2=O)cc([N+](=O)[O-])c1O,–,3.55 µM (active)
CC(C)Cn1cnc2c1c(=O)n(CC(=O)NN)c(=O)n2Cc1ccccc1,-7.84% [at 46.1 µM] (inactive),–
CCOC(=O)C1=C(CN2CCCCCC2)NC(=O)NC1c1cccc([N+](=O)[O-])c1 (configuration not stated),-3.93% [at 46.1 µM] (inactive),–
Cc1ccc(S(=O)(=O)Nc2ccc(F)c(S(=O)(=O)N3CCOCC3)c2)cc1,-16.5% (inactive),–
COc1ccccc1C(=O)OCC(=O)Nc1cccc(S(=O)(=O)NC2=NCCCCC2)c1,5.55% (inactive),–
Cc1ccc(C)c(SCc2nc3sc(C(=O)O)c(C)c3c(=O)[nH]2)c1,3.14% [at 46.1 µM] (inactive),–
CCN1CCN(Cc2c(O)ccc3oc(C)c(C(=O)Nc4ccc(C)cc4C)c23)CC1,10.7% [at 46.1 µM] (inactive),–
O=[N+]([O-])c1ccc(NS(=O)(=O)c2ccccc2)c(Cl)c1,–,11.2 µM (active)
Cc1ccc(OCC(=O)N/N=C\c2ccco2)c(C)c1,6.47% (inactive),–
O=C(NN=Cc1ccccc1O)NN=Cc1ccccc1O,–,3.98 µM (active)
COc1ccccc1-n1c(=S)[nH]c2c(sc(=S)n2-c2ccc(C)cc2C)c1=O,-1.23% [at 46.1 µM] (inactive),–
COc1ccc(-n2cc(CN(C)Cc3n[nH]c(=O)[nH]3)c(-c3cccc(F)c3)n2)cc1,-18.4% [at 46.1 µM] (inactive),–
CCN(Cc1ccccc1)C(=O)Cc1ccc(OC)c(S(=O)(=O)N2CCOCC2)c1,-9.98% (inactive),–
O=C(NNS(=O)(=O)c1ccc([N+](=O)[O-])cc1)C1CCCCC1,24.6% [at 46.1 µM] (inactive),–
